Source: PubChem BioAssay (NCATS)
Records with an inconclusive call do not appear. Activity calls are given as the source filed them. Unless noted, calls come from the whole dose curve; as a rule, active = well fitted curve in the direction sought with a large enough effect; inconclusive = small, poorly fitted or top-dose-only effect, or another doubt; inactive = no such curve, though single readings can be large; an effect the other way counts as inactive or inconclusive.

How the values were obtained:
C33A = assay: Primary qHTS to identify gynecologic anti-cancer compounds using libraries of approved drugs and bioactive compounds (AID 1345084); settings: Gynecologic cancer cell panel viability, ATPlite luminescence, 48 h; series mostly up to 57.5 µM; note: % is set by controls: 0 for no effect and ±100 for the full control effect; nearly all actives have a fitted effect of over 55% in size
In short: (§1)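 Cells, 1,000 per well, plated 16 h, then exposed 48 h at 37 C to compounds. Viability by ATPlite luminescence after 15 min at room temperature.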

CAOV3 = assay: as above; settings: Gynecologic cancer cell panel viability, ATPlite luminescence, 48 h; series mostly up to 57.5 µM
In short: as §1

CASKI = assay: as above; settings: Gynecologic cancer cell panel viability, ATPlite luminescence, 48 h; series mostly up to 57.5 µM
In short: as §1

Es-2 = assay: as above; settings: Gynecologic cancer cell panel viability, ATPlite luminescence, 48 h; series mostly up to 57.5 µM
In short: as §1

HeLa = assay: as above; settings: Gynecologic cancer cell panel viability, ATPlite luminescence, 48 h; series mostly up to 57.5 µM
In short: as §1

Hek293T = assay: as above; settings: Gynecologic cancer cell panel viability, ATPlite luminescence, 48 h, control line for the selectivity index; series mostly up to 57.5 µM
In short: as §1

JEG-3 = assay: as above; settings: Gynecologic cancer cell panel viability, ATPlite luminescence, 48 h; series mostly up to 57.5 µM
In short: as §1

OV90 = assay: as above; settings: Gynecologic cancer cell panel viability, ATPlite luminescence, 48 h; series mostly up to 57.5 µM
In short: as §1

PA-1 = assay: as above; settings: Gynecologic cancer cell panel viability, ATPlite luminescence, 48 h; series mostly up to 57.5 µM
In short: as §1

SKOV3 = assay: as above; settings: Gynecologic cancer cell panel viability, ATPlite luminescence, 48 h; series mostly up to 57.5 µM
In short: as §1

Tov-21-G = assay: as above; settings: Gynecologic cancer cell panel viability, ATPlite luminescence, 48 h; series mostly up to 57.5 µM
In short: as §1

Tov112D = assay: as above; settings: Gynecologic cancer cell panel viability, ATPlite luminescence, 48 h; series mostly up to 57.5 µM
In short: as §1

[1] = Drug repurposing screens with cells derived from glioblastoma tumor samples (AID 1345199); settings: GBM patient neurospheres viability, ATP luminescence, 48 h; note: nearly all actives have a fitted effect of over 40% in size; note: potency is the fitted concentration of half-maximal effect; for activity, negative = cell killing: % is set by controls: 0 for no effect and ±100 for the full control effect
In short: (§2)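 Four patient lines of CD133+ GBM neurospheres were screened at several concentrations; hits were retested in those lines plus three slower-growing GBM lines, using 48-hour treatment and ATP-based viability.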

astro = assay: as above; settings: viability, ATP luminescence, 48 h; series mostly up to 45.9 µM
In short: as §2

[2] = target: Nuclear receptor subfamily 1 group I member 2 (Rattus norvegicus) (UniProt Q9R1A7); assay: qHTS assay for small molecule activators of the rat pregnane X receptor (rPXR) signaling pathway (AID 651751; call rule not given here; note: 0% is about no effect); settings: rPXR reporter cells, luciferase (One-Glo), 24 h
[3] = at 45.9 µM (top of the series), tumour line B
[4] = at 45.9 µM (top of the series), tumour line D
[5] = at 46 µM (top of the series), tumour line A
[6] = at 46.1 µM (top of the series), tumour line C
[7] = at 20 µM (top of the series), tumour line C
[8] = at 21.2 µM (top of the series), tumour line B
[9] = at 21.2 µM (top of the series), tumour line D
[10] = at 21.3 µM (top of the series), tumour line A

Chain of Nuclear receptor subfamily 1 group I member 2 (Rattus norvegicus) (Q9R1A7 whole entry, looked up): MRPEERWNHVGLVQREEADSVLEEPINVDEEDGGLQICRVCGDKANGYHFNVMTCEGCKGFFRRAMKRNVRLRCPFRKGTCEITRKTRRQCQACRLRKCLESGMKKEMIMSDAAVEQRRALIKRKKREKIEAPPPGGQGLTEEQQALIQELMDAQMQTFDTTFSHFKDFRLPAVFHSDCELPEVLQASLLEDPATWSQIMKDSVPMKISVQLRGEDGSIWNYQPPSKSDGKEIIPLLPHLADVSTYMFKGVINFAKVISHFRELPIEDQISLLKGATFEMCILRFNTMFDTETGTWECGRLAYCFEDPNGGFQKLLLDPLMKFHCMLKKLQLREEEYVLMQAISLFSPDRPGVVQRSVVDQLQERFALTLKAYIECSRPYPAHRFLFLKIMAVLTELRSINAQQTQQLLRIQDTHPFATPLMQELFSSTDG

CCOC(=O)[C@H](CCc1ccccc1)N[C@@H](C)C(=O)N1CCC[C@H]1C(=O)O
inactive: outcome (C33A) | outcome (CAOV3) | outcome (CASKI) | outcome (Es-2) | outcome (HeLa) | outcome (Hek293T) | outcome (JEG-3) | Potency (OV90) | outcome (PA-1) | outcome (SKOV3) | outcome (Tov-21-G) | outcome (Tov112D) | activity, negative = cell killing [1, 3] -10.1% | activity, negative = cell killing [1, 4] -16.5% | activity, negative = cell killing [1, 5] -13.8% | activity, negative = cell killing [1, 6] -21.6% | outcome (astro)

C[N+]1(C)CCCC(OC(=O)C(O)(c2ccccc2)c2ccccc2)C1 (stereo not given)
inactive: outcome (C33A) | outcome (CAOV3) | outcome (CASKI) | outcome (Es-2) | outcome (HeLa) | outcome (Hek293T) | outcome (JEG-3) | Potency (OV90) | outcome (PA-1) | outcome (SKOV3) | outcome (Tov-21-G) | outcome (Tov112D) | activity, negative = cell killing [1, 7] -3.92% | activity, negative = cell killing [1, 8] -7.65% | activity, negative = cell killing [1, 9] 4.26% | activity, negative = cell killing [1, 10] -24.7% | outcome (astro)

C[C@@H]1CCC[C@H](C)N1
inactive: outcome (C33A) | outcome (CAOV3) | outcome (CASKI) | outcome (Es-2) | outcome (HeLa) | outcome (Hek293T) | outcome (JEG-3) | Potency (OV90) | outcome (PA-1) | outcome (SKOV3) | outcome (Tov-21-G) | outcome (Tov112D) | activity, negative = cell killing [1, 7] -13.9% | activity, negative = cell killing [1, 8] -3.64% | activity, negative = cell killing [1, 9] -2.57% | activity, negative = cell killing [1, 10] -18% | outcome (astro)

Cc1cc(C)c(NC(=O)CN(CC(=O)O)CC(=O)O)c(C)c1Br
inactive: outcome (C33A) | outcome (CAOV3) | outcome (CASKI) | outcome (Es-2) | outcome (HeLa) | outcome (Hek293T) | outcome (JEG-3) | Potency (OV90) | outcome (PA-1) | outcome (SKOV3) | outcome (Tov-21-G) | outcome (Tov112D) | activity, negative = cell killing [1, 3] -5.55% | activity, negative = cell killing [1, 4] -2.68% | activity, negative = cell killing [1, 5] -17.3% | activity, negative = cell killing [1, 6] -18.8% | outcome (astro)

CN1CCCN=C1COC(=O)C(O)(c1ccccc1)C1CCCCC1 (stereo not given)
inactive: outcome (C33A) | outcome (CAOV3) | outcome (CASKI) | outcome (Es-2) | outcome (HeLa) | outcome (Hek293T) | outcome (JEG-3) | Potency (OV90) | outcome (PA-1) | outcome (SKOV3) | outcome (Tov-21-G) | outcome (Tov112D) | activity, negative = cell killing [1, 3] -22.5% | activity, negative = cell killing [1, 4] -25.7% | activity, negative = cell killing [1, 6] -4.53% | outcome (astro)
active: Potency ([1]; tumour line A) 11.2 µM

O=C(NCC(O)CO)c1c(I)c(C(=O)NCC(O)CO)c(I)c(N(CCO)C(=O)CO)c1I (stereo not given)
inactive: outcome (C33A) | outcome (CAOV3) | outcome (CASKI) | outcome (Es-2) | outcome (HeLa) | outcome (Hek293T) | outcome (JEG-3) | Potency (OV90) | outcome (PA-1) | outcome (SKOV3) | outcome (Tov-21-G) | outcome (Tov112D) | activity, negative = cell killing [1, 7] -7.07% | activity, negative = cell killing [1, 8] -9.85% | activity, negative = cell killing [1, 9] 1% | activity, negative = cell killing [1, 10] -9.08% | outcome (astro)

CC(C)=CCC/C(C)=C/CO
inactive: outcome (C33A) | outcome (CAOV3) | outcome (CASKI) | outcome (Es-2) | outcome (HeLa) | outcome (Hek293T) | outcome (JEG-3) | Potency (OV90) | outcome (PA-1) | outcome (SKOV3) | outcome (Tov-21-G) | outcome (Tov112D) | activity, negative = cell killing [1, 3] -6.27% | activity, negative = cell killing [1, 4] 1.11% | activity, negative = cell killing [1, 5] -25.2% | activity, negative = cell killing [1, 6] 8.23% | outcome (astro) | max response [2] 1.1%

NNC(=O)CP(=O)(c1ccccc1)c1ccccc1
inactive: outcome (C33A) | outcome (CAOV3) | outcome (CASKI) | outcome (Es-2) | outcome (HeLa) | outcome (Hek293T) | outcome (JEG-3) | Potency (OV90) | outcome (PA-1) | outcome (SKOV3) | outcome (Tov-21-G) | outcome (Tov112D) | activity, negative = cell killing [1, 3] -1.23% | activity, negative = cell killing [1, 4] -15% | activity, negative = cell killing [1, 5] -19.4% | activity, negative = cell killing [1, 6] -12.7% | outcome (astro)

O=C(/C=C/c1ccc(O)c(O)c1)O[C@@H]1C[C@@](OC(=O)/C=C/c2ccc(O)c(O)c2)(C(=O)O)C[C@@H](O)[C@@H]1O
inactive: outcome (C33A) | outcome (CAOV3) | outcome (CASKI) | outcome (Es-2) | outcome (HeLa) | outcome (Hek293T) | outcome (JEG-3) | Potency (OV90) | outcome (PA-1) | outcome (SKOV3) | outcome (Tov-21-G) | outcome (Tov112D) | activity, negative = cell killing [1, 3] 1.43% | activity, negative = cell killing [1, 4] -4.97% | activity, negative = cell killing [1, 6] -11.7% | outcome (astro)
active: Potency ([1]; tumour line A) 28.2 µM

Cc1cc(NC(=O)C2=C(O)c3ccccc3S(=O)(=O)N2C)no1
inactive: outcome (C33A) | outcome (CAOV3) | outcome (CASKI) | outcome (Es-2) | outcome (HeLa) | outcome (Hek293T) | outcome (JEG-3) | Potency (OV90) | outcome (PA-1) | outcome (SKOV3) | outcome (Tov-21-G) | outcome (Tov112D) | activity, negative = cell killing [1, 3] -5.07% | activity, negative = cell killing [1, 4] -8.1% | activity, negative = cell killing [1, 6] -15.1% | outcome (astro)

Cc1cc(OI)c(C(C)C)cc1-c1cc(C(C)C)c(OI)cc1C
inactive: outcome (C33A) | outcome (CAOV3) | outcome (CASKI) | outcome (Es-2) | outcome (HeLa) | outcome (Hek293T) | outcome (JEG-3) | Potency (OV90) | outcome (PA-1) | outcome (SKOV3) | outcome (Tov-21-G) | outcome (Tov112D) | activity, negative = cell killing [1, 3] -6.87% | activity, negative = cell killing [1, 4] -13.4% | activity, negative = cell killing [1, 6] 33.1% | outcome (astro)

C[N+](C)(C)CC[N+]1(C)Cc2c(Cl)c(Cl)c(Cl)c(Cl)c2C1
inactive: outcome (C33A) | outcome (CAOV3) | outcome (CASKI) | outcome (Es-2) | outcome (HeLa) | outcome (Hek293T) | outcome (JEG-3) | Potency (OV90) | outcome (PA-1) | outcome (SKOV3) | outcome (Tov-21-G) | outcome (Tov112D) | activity, negative = cell killing [1, 3] -5.4% | activity, negative = cell killing [1, 4] -17.9% | activity, negative = cell killing [1, 6] -19.9% | outcome (astro)

CCOC(=O)[C@H](CCc1ccccc1)N[C@@H](C)C(=O)N1Cc2cc(OC)c(OC)cc2C[C@H]1C(=O)O
inactive: outcome (C33A) | outcome (CAOV3) | outcome (CASKI) | outcome (Es-2) | outcome (HeLa) | outcome (Hek293T) | outcome (JEG-3) | Potency (OV90) | outcome (PA-1) | outcome (SKOV3) | outcome (Tov-21-G) | outcome (Tov112D) | activity, negative = cell killing [1, 3] -9.77% | activity, negative = cell killing [1, 4] -6.92% | activity, negative = cell killing [1, 6] -6.4% | outcome (astro)

NS(=O)(=O)c1ccc(NC(=O)CCC(=O)O)cc1
inactive: outcome (C33A) | outcome (CAOV3) | outcome (CASKI) | outcome (Es-2) | outcome (HeLa) | outcome (Hek293T) | outcome (JEG-3) | Potency (OV90) | outcome (PA-1) | outcome (SKOV3) | outcome (Tov-21-G) | outcome (Tov112D) | activity, negative = cell killing [1, 3] -12.7% | activity, negative = cell killing [1, 4] 0.766% | activity, negative = cell killing [1, 6] -4.81% | outcome (astro)

O=S1(=O)OC(c2ccc(O)cc2)(c2ccc(O)cc2)c2ccccc21
inactive: outcome (C33A) | outcome (CAOV3) | outcome (CASKI) | outcome (Es-2) | outcome (HeLa) | outcome (Hek293T) | outcome (JEG-3) | Potency (OV90) | outcome (PA-1) | outcome (SKOV3) | outcome (Tov-21-G) | outcome (Tov112D) | activity, negative = cell killing [1, 3] -17.4% | activity, negative = cell killing [1, 4] -14.4% | activity, negative = cell killing [1, 6] 11.5% | outcome (astro)
